PubChem BioAssay (NCI)
Where “and” joins values, the source holds several entries; their conditions need not be identical. Equal entries are not always repeated. About 83,000 compounds went through this panel and 20% of them were active in at least one assay; those are over-represented in the sample as a whole.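 48-hour exposure, single concentration, 96-well plates; percent growth endpoint where 0 means no net growth. Active: below 10.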 Calls of active or inactive are those of the source. Where a SMILES comes first, the peptide text is derived from it.

What was measured:
Assay in all cases: NCI-60 one-dose screen, 48 h (100 = growth as untreated, 0 = no growth, -100 = all killed)
Settings in all cases: 10 µM unless noted
HCT-15 colon = system: HCT-15 colon
HT29 colon = system: HT29 colon
SNB-75 CNS = system: SNB-75 CNS
SNB-19 CNS = system: SNB-19 CNS
U251 CNS = system: U251 CNS
PC-3 prostate = system: PC-3 prostate
SK-MEL-5 melanoma = system: SK-MEL-5 melanoma
UACC-62 melanoma = system: UACC-62 melanoma
LOX IMVI melanoma = system: LOX IMVI melanoma
SK-MEL-28 melanoma = system: SK-MEL-28 melanoma

Measured: growth

CCCCOC(=O)/C=C\C(=O)NC(N)=O
inactive: HCT-15 colon 90.8% | HT29 colon 97% | SNB-75 CNS 95.9% | SNB-19 CNS 91.4% | U251 CNS 96.4% | PC-3 prostate 83% | SK-MEL-5 melanoma 99.8% | UACC-62 melanoma 79.1% | LOX IMVI melanoma 79.1% | SK-MEL-28 melanoma 97.6%

O=C(/C=C/c1ccccc1)c1ccccc1
inactive: HCT-15 colon 86.3% | HT29 colon 68.9% | SNB-75 CNS 101% | SNB-19 CNS 79% | U251 CNS 75.1% | PC-3 prostate 111% | SK-MEL-5 melanoma 84.4% | UACC-62 melanoma 102% | LOX IMVI melanoma 89.7% | SK-MEL-28 melanoma 115%

NC(Cc1ccccc1)C(=O)NC(Cc1ccccc1)C(=O)O (stereo not drawn) (H-Phe-Phe-OH; configuration not given here)
inactive: HCT-15 colon 106% and 98.3% | HT29 colon 101% and 104% | SNB-75 CNS 88.1% and 93.5% | SNB-19 CNS 94.5% and 100% | U251 CNS 99% and 94% | PC-3 prostate 95.2% and 90.6% | SK-MEL-5 melanoma 100% and 94.8% | UACC-62 melanoma 104% | LOX IMVI melanoma 95.3% and 103% | SK-MEL-28 melanoma 103% and 105%

NN1CCOC(c2ccccc2)C1 (centres undefined)
inactive: HCT-15 colon 101% | HT29 colon 113% | SNB-75 CNS 109% | SNB-19 CNS 101% | U251 CNS 102% | PC-3 prostate 94.3% | SK-MEL-5 melanoma 103% | UACC-62 melanoma 90.2% | LOX IMVI melanoma 94.6% | SK-MEL-28 melanoma 112%

Cc1ccc(=O)[nH]n1
inactive: HCT-15 colon 110% and 105% | HT29 colon 108% and 99.5% | SNB-75 CNS 108% and 103% | SNB-19 CNS 93.9% | U251 CNS 99.7% and 92.4% | PC-3 prostate 96.3% and 92% | SK-MEL-5 melanoma 101% and 105% | UACC-62 melanoma 106% and 104% | LOX IMVI melanoma 94.7% and 107% | SK-MEL-28 melanoma 111% and 115%

CCN(CCNS(C)(=O)=O)c1ccc(N)c(C)c1
inactive: HCT-15 colon 71.5% and 106% | HT29 colon 87.8% | SNB-75 CNS 128% and 95.5% | SNB-19 CNS 101% and 109% | U251 CNS 82.3% and 108% | PC-3 prostate 86.7% and 78.7% | SK-MEL-5 melanoma 81.1% and 98.4% | UACC-62 melanoma 71.4% and 82.2% | LOX IMVI melanoma 52.9% and 68.4% | SK-MEL-28 melanoma 80.2% and 104%

Fc1ccc([I+]c2ccc(F)cc2)cc1
inactive: HCT-15 colon 94.3% | HT29 colon 38.2% | SNB-75 CNS 80% | SNB-19 CNS 70% | U251 CNS 66.4% | PC-3 prostate 63.5% | SK-MEL-5 melanoma 52.2% | UACC-62 melanoma 82.5% | LOX IMVI melanoma 47.9% | SK-MEL-28 melanoma 95.8%

CC1(C)COC(=S)N1
inactive: HCT-15 colon 103% | HT29 colon 104% | SNB-75 CNS 87.4% | SNB-19 CNS 107% | U251 CNS 101% | PC-3 prostate 100% | SK-MEL-5 melanoma 112% | UACC-62 melanoma 93% | LOX IMVI melanoma 99.9% | SK-MEL-28 melanoma 104%

CCCCCCCCCCCCCCCCC(C(=O)O)C(O)(CC(=O)O)C(=O)O (centres undefined)
inactive: HCT-15 colon 105% and 66.4% | SNB-19 CNS 110% and 15% | PC-3 prostate 110% and 19.8% | SK-MEL-5 melanoma 107% | SK-MEL-28 melanoma 108%
108% (inactive) and -70.3% (active): UACC-62 melanoma
93.9% (inactive) and -31.8% (active): HT29 colon
101% (inactive) and 8.93% (active): U251 CNS
98.8% (inactive) and -58.3% (active): SNB-75 CNS
106% (inactive) and 0.982% (active): LOX IMVI melanoma

Cc1ccc(S(=O)(=O)c2ccccc2)cc1
active: HT29 colon 6.22% | SNB-75 CNS -19.3%
inactive: HCT-15 colon 30.5% | SNB-19 CNS 43.4% | U251 CNS 17.2% | PC-3 prostate 30.7% | SK-MEL-5 melanoma 23.7% | UACC-62 melanoma 63.4% | LOX IMVI melanoma 21% | SK-MEL-28 melanoma 59.6%

CN(C)CC1CCCCCC(CN(C)C)C1=O (centres undefined)
active: HCT-15 colon 7.44%
inactive: HT29 colon 31.8% | SNB-75 CNS 98.4% | SNB-19 CNS 108% | U251 CNS 89% | PC-3 prostate 86.7% | SK-MEL-5 melanoma 104% | UACC-62 melanoma 91.9% | LOX IMVI melanoma 81.3% | SK-MEL-28 melanoma 94.8%

CC(C)(O)C(=O)O
inactive: HCT-15 colon 105% | HT29 colon 104% | SNB-75 CNS 94.6% | SNB-19 CNS 103% | U251 CNS 97.9% | PC-3 prostate 98.2% | SK-MEL-5 melanoma 103% | UACC-62 melanoma 103% | LOX IMVI melanoma 101% | SK-MEL-28 melanoma 104%

O=C1c2c(O)ccc(O)c2C(=O)c2c(NCCNCCO)ccc(NCCNCCO)c21
active: HCT-15 colon -14.2% and 3.08% | HT29 colon -59.8% and -43.2% | SNB-75 CNS -90.4% | SNB-19 CNS -40.6% and -58.3% | U251 CNS -67% and -99.7% | PC-3 prostate -28% and -55.3% | SK-MEL-5 melanoma -100% | UACC-62 melanoma -91.9% and -86.7% | LOX IMVI melanoma -66.4% and -76.2%

CCc1cc(C)cc(O)c1
inactive: HCT-15 colon 111% | HT29 colon 99.4% | SNB-75 CNS 98% | SNB-19 CNS 103% | U251 CNS 96% | PC-3 prostate 97.1% | SK-MEL-5 melanoma 105% | UACC-62 melanoma 108% | LOX IMVI melanoma 105% | SK-MEL-28 melanoma 111%

Cc1cc(-c2ccc(N=Nc3ccc4c(S(=O)(=O)O)cc(S(=O)(=O)O)c(N)c4c3O)c(C)c2)ccc1N=Nc1ccc2c(S(=O)(=O)O)cc(S(=O)(=O)O)c(N)c2c1O
inactive: HCT-15 colon 96.6% | HT29 colon 83.6% | SNB-75 CNS 112% | SNB-19 CNS 111% | U251 CNS 97.6% | PC-3 prostate 81.9% | SK-MEL-5 melanoma 94.1% | UACC-62 melanoma 77.3% | LOX IMVI melanoma 96.9% | SK-MEL-28 melanoma 120%

CC1=C/C(O)CC(=O)Cc2nc(co2)C(=O)N2CCC=C2C(=O)OC(C(C)C)C(C)/C=C\C(=O)NC/C=C\1 (centres undefined)
inactive: HCT-15 colon 90.1% | HT29 colon 76.7% | SNB-75 CNS 80.8% | SNB-19 CNS 89.8% | U251 CNS 92.9% | PC-3 prostate 71.5% | SK-MEL-5 melanoma 96.7% | UACC-62 melanoma 84.9% | LOX IMVI melanoma 59.6% | SK-MEL-28 melanoma 32.6%

Brc1ccc(SSc2ccc(Br)cc2)cc1
active: LOX IMVI melanoma 3.5%
inactive: HCT-15 colon 77.3% | HT29 colon 97.2% | SNB-75 CNS 77.2% | SNB-19 CNS 87.9% | U251 CNS 65.8% | PC-3 prostate 39.7% | SK-MEL-5 melanoma 54.7% | UACC-62 melanoma 96.9% | SK-MEL-28 melanoma 97.6%

NC(Cc1c[nH]c2ccccc12)C(=O)O (centres undefined)
inactive: HCT-15 colon 107% and 104% | HT29 colon 110% and 97.4% | SNB-75 CNS 94.4% and 79.6% | SNB-19 CNS 104% | U251 CNS 103% and 97.4% | PC-3 prostate 91% and 86.7% | SK-MEL-5 melanoma 124% and 101% | UACC-62 melanoma 87.3% and 92.5% | LOX IMVI melanoma 96.1% and 95.8% | SK-MEL-28 melanoma 132% and 106%

c1ccc(CNCCNCc2ccccc2)cc1
inactive: HCT-15 colon 101% | HT29 colon 108% | SNB-75 CNS 86.7% | SNB-19 CNS 107% | U251 CNS 96% | PC-3 prostate 92.4% | SK-MEL-5 melanoma 107% | UACC-62 melanoma 105% | LOX IMVI melanoma 110% | SK-MEL-28 melanoma 108%

Oc1ccc(Cc2ccccc2Cl)c(O)c1
inactive: HCT-15 colon 97.2% | HT29 colon 106% | SNB-75 CNS 80.5% | SNB-19 CNS 100% | U251 CNS 96.2% | PC-3 prostate 82.5% | SK-MEL-5 melanoma 97.7% | UACC-62 melanoma 85.7% | LOX IMVI melanoma 86.3% | SK-MEL-28 melanoma 110%

O=C(O)/C=C\C(=O)Nc1cccc2ccccc12
inactive: HCT-15 colon 102% and 96.9% | HT29 colon 98.1% and 110% | SNB-75 CNS 70% and 83% | SNB-19 CNS 104% and 100% | U251 CNS 94.2% and 102% | PC-3 prostate 103% and 93.6% | SK-MEL-5 melanoma 95.3% and 108% | UACC-62 melanoma 99.8% and 79.8% | LOX IMVI melanoma 102% and 104% | SK-MEL-28 melanoma 101% and 116%

O=C1C=C(Nc2ccccc2)c2ccccc2C1=O
inactive: HCT-15 colon 14.4% and 88.9% | HT29 colon 103% and 119% | SNB-75 CNS 23.5% | SNB-19 CNS 45.3% and 95.2% | U251 CNS 96.6% | PC-3 prostate 53.8% and 76.8% | SK-MEL-5 melanoma 74.2% | LOX IMVI melanoma 71.6% | SK-MEL-28 melanoma 105% and 114%
4.24% (active) and 97.1% (inactive): UACC-62 melanoma

C#CCOC(=O)Nc1ccccc1
inactive: HCT-15 colon 99.6% | HT29 colon 112% | SNB-75 CNS 91.2% | SNB-19 CNS 111% | U251 CNS 98.2% | PC-3 prostate 96.7% | SK-MEL-5 melanoma 103% | UACC-62 melanoma 104% | LOX IMVI melanoma 99.2% | SK-MEL-28 melanoma 103%
